Assay results: PubChem BioAssay AID1159580 (chemical genetic matrix, 2015)
In all, about 5,500 compounds went through this assay and about 2,000 (36%) were called active. Roughly 18% stayed inconclusive and do not appear here. No stated cut-off is given here; in the data, active means normalized growth mostly below about 0.91 (no sharp cut-off); inconclusive means no clear call, values can overlap the other calls; inactive means mostly above about 0.92. This is one part of the list.

Experiment: chemical genetic growth profiling, strain panel (AID 1159580);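 further: tested at 20 µM; growth read once vehicle control cultures reached saturation at 30 °C; 1 = growth at the plate median or of vehicle wells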
Conditions: S. cerevisiae deletion strains, growth OD

Measured: normalized growth

COc1ccc2c3c1O[C@H]1C(=O)CC[C@@]4(O)C(C2)N(CC2CC2)CCC314 (stereo partly specified)
inactive: locus YAL040C, strain CLN3, stronger effect = lower value 0.992 | locus YCL061C, strain MRC1 (second series), stronger effect = lower value 0.999 | locus YDR363W, strain ESC2, stronger effect = lower value 1.02 | locus YER002W, strain NOP16, stronger effect = lower value 0.991 | locus YJR075W, strain HOC1, stronger effect = lower value 0.995 | locus YMR263W, strain SAP30, stronger effect = lower value 1 | locus YMR307W, strain GAS1, stronger effect = lower value 0.993 | locus YNL128W, strain TEP1, stronger effect = lower value 0.99 | locus YNL153C, strain GIM3, stronger effect = lower value 0.995 | locus YNL175C, strain NOP13, stronger effect = lower value 1.01 | locus YNL197C, strain WHI3, stronger effect = lower value 1.02 | locus YNL224C, strain SQS1, stronger effect = lower value 0.992 | locus YNL322C, strain KRE1, stronger effect = lower value 1.01 | locus YOR083W, strain WHI5 (second series), stronger effect = lower value 0.999 | locus YPL055C, strain LGE1, stronger effect = lower value 1 | locus YPL241C, strain CIN2, stronger effect = lower value 0.999
